Reference: PMC7826789 (International Journal of Molecular Sciences, 2021)

Columns and labels:
Settings in all cases: Compound Concentration (nM):1000
AAK1 = system: AAK1
[1] = system: ABL1(E255K)-phosphorylated
[2] = system: ABL1(F317I)-nonphosphorylated
[3] = system: ABL1(F317I)-phosphorylated
[4] = system: ABL1(F317L)-nonphosphorylated
[5] = system: ABL1(F317L)-phosphorylated
[6] = system: ABL1(H396P)-nonphosphorylated
[7] = system: ABL1(H396P)-phosphorylated
[8] = system: ABL1(M351T)-phosphorylated
[9] = system: ABL1(Q252H)-nonphosphorylated
[10] = system: ABL1(Q252H)-phosphorylated
[11] = system: ABL1(T315I)-nonphosphorylated
[12] = system: ABL1(T315I)-phosphorylated
[13] = system: ABL1(Y253F)-phosphorylated
ABL1-nonphosphorylated = system: ABL1-nonphosphorylated
ABL1-phosphorylated = system: ABL1-phosphorylated
ABL2 = system: ABL2
ACVR1B = system: ACVR1B
ACVR1 = system: ACVR1
ACVR2A = system: ACVR2A
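Note: KINOMEscan scanMAX binding as percent activity remaining versus control; lower means stronger binding.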

SMILES	Percent Control (AAK1) [%]	Percent Control [1] [%]	Percent Control [2] [%]	Percent Control [3] [%]	Percent Control [4] [%]	Percent Control [5] [%]	Percent Control [6] [%]	Percent Control [7] [%]	Percent Control [8] [%]	Percent Control [9] [%]	Percent Control [10] [%]	Percent Control [11] [%]	Percent Control [12] [%]	Percent Control [13] [%]	Percent Control (ABL1-nonphosphorylated) [%]	Percent Control (ABL1-phosphorylated) [%]	Percent Control (ABL2) [%]	Percent Control (ACVR1B) [%]	Percent Control (ACVR1) [%]	Percent Control (ACVR2A) [%]
CCc1ccc(Oc2nccc(-c3c(-c4ccc(F)cc4)ncn3C3CCNCC3)n2)cc1 [SB-242719]	100	63	87	80	100	98	77	67	98	68	79	93	100	71	74	62	100	83	78	100
COc1cc2ncnc(Nc3ccc4c(cnn4Cc4ccccc4)c3)c2cc1OC.Cl [GW282449A]	100	100	100	81	93	60	80	100	100	96	100	100	100	100	90	100	100	100	100	100
Cl.O=C(Nc1ccc(Oc2ccc3[nH]c(NC(=O)c4ccccc4)nc3c2)cc1)Nc1cc(C(F)(F)F)ccc1F [GW709042A]	100	83	43	76	26	80	9.9	67	62	8	94	12	31	69	9.8	60	26	100	100	100
Cl.c1ccc(Cc2nc3ccc(Nc4ncnc5ccccc45)cc3[nH]2)cc1 [GR269666A]	100	100	100	88	100	92	86	100	100	98	100	100	100	100	96	100	100	100	100	100
CN(C)c1cc2c(Nc3ccc4c(cnn4Cc4ccccc4)c3)ncnc2cn1 [GW282974X]	75	59	84	91	99	50		63	100	48	66	74	100	65		54	95	100	87	100
NS(=O)(=O)c1ccc(N/N=C2\C(=O)Nc3ccc(C(=O)NCCc4c[nH]cn4)cc32)cc1 [GW300660X]	100	100	100	77	98	100	93	100	100	99	100	100	86	100	100	91	100	100	100	100
COc1cc(C)c(N(C)C(=O)CN(C)C)cc1Nc1nc(Nc2cccc(F)c2C(N)=O)c2cc[nH]c2n1 [GSK2219385]	94	95	55	97	100	56	51	99	100	62	95	65	100	100	69	87	100	100	96	100
NS(=O)(=O)c1ccc(N/N=C2\C(=O)Nc3ccc(C(=O)NCc4ccncc4)cc32)cc1 [GW300657X]	29	79	85	81	92	54	63	82	91	78	72	97	98	82	79	77	100	100	100	100
Cl.O=S1CCN(Cc2ccc(-c3ccc4ncnc(Nc5ccc(OCc6ccccc6)c(F)c5)c4c3)o2)CC1 [GW576924A]	100	100	100	96	100	70	99	100	100	100	100	100	100	100	100	89	100	100	100	100
CC(C)COC(=O)c1ccc2c(c1)/C(=C/Nc1ccc(S(N)(=O)=O)cc1)C(=O)N2 [GW416981X]	26	100	100	83	100	100	75	100	100	95	100	100	73	100	100	100	100	100	100	100
CN(C)CCNC(=O)Nc1ccc(N(C)c2ccnc(Nc3ccc(CS(C)(=O)=O)cc3)n2)cc1.Cl [GW830900A]	20	82	93	84	91	84	38	82	73	47	58	78	86	65	59	71	75	100	79	79
